Test results taken from PubChem BioAssay AID1159580 (chemical genetic matrix, 2015).
“And” between values parts separate entries of the source, which are not always exact repeats. Identical values can stand only once. About 2,000 (36%) of roughly 5,500 compounds were called active. Another 18% or so got no clear call; they are omitted. Rule as the data show it: active = normalized growth mostly below about 0.91 (no sharp cut-off); inconclusive = no clear call, values can overlap the other calls; inactive = mostly above about 0.92. Some of the results follow.

Assay: chemical genetic growth profiling, strain panel (AID 1159580);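 also: tested at 20 µM; growth read once vehicle control cultures reached saturation at 30 °C; 1 = growth at the plate median or of vehicle wells; lower values mean less growth of the strain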
Conditions: growth OD

Measured: normalized growth

CN(C)C(=O)Oc1ccc[n+](C)c1
inactive: S. cerevisiae deletion strains, locus YJR075W, strain HOC1, stronger effect = lower value 1 | S. cerevisiae deletion strains, locus YKL009W, strain mrt4, stronger effect = lower value 1.01 | S. cerevisiae deletion strains, locus YKL068W, stronger effect = lower value 1.02 | S. cerevisiae deletion strains, locus YKL085W, strain MDH1 (second series), stronger effect = lower value 1.01 | S. cerevisiae deletion strains, locus YKL085W, strain MDH1, stronger effect = lower value 1.01 | S. cerevisiae deletion strains, locus YKL160W, strain elf1, stronger effect = lower value 1 | S. cerevisiae deletion strains, locus YKL190W, strain CNB1, stronger effect = lower value 1.02 | S. cerevisiae deletion strains, locus YKR001C, strain vps1, stronger effect = lower value 1.01 | S. cerevisiae deletion strains, locus YKR026C, strain gcn3, stronger effect = lower value 1.01 | S. cerevisiae deletion strains, locus YKR091W, strain srl3, stronger effect = lower value 0.997 | S. cerevisiae deletion strains, locus YLL001W, strain dnm1, stronger effect = lower value 0.996 | S. cerevisiae deletion strains, locus YLL026W, stronger effect = lower value 0.999 | S. cerevisiae deletion strains, locus YLL041C, strain sdh2, stronger effect = lower value 1 | S. cerevisiae deletion strains, locus YLR027C, strain aat2, stronger effect = lower value 0.999 | S. cerevisiae deletion strains, locus YLR039C, strain RIC1, stronger effect = lower value 1.05 | S. cerevisiae deletion strains, locus YLR058C, strain SHM2, stronger effect = lower value 1.03 | S. cerevisiae deletion strains, locus YLR102C, strain apc9, stronger effect = lower value 1.01 | S. cerevisiae deletion strains, locus YLR113W, strain HOG1, stronger effect = lower value 1.05 | S. cerevisiae deletion strains, locus YLR221C, strain rsa3, stronger effect = lower value 0.997 | S. cerevisiae deletion strains, locus YLR258W, strain gsy2, stronger effect = lower value 1 | S. cerevisiae deletion strains, locus YLR262C, strain YPT6 (second series), stronger effect = lower value 1.01 | S. cerevisiae deletion strains, locus YLR262C, strain YPT6, stronger effect = lower value 1.06 | S. cerevisiae deletion strains, locus YLR268W, strain sec22, stronger effect = lower value 1.01 | S. cerevisiae deletion strains, locus YLR320W, strain mms22, stronger effect = lower value 1.01 | S. cerevisiae deletion strains, locus YLR330W, strain CHS5, stronger effect = lower value 1.01 | S. cerevisiae deletion strains, locus YLR342W, strain FKS1 (second series), stronger effect = lower value 1.06 | S. cerevisiae deletion strains, locus YLR342W, strain FKS1, stronger effect = lower value 1.01 | S. cerevisiae deletion strains, locus YLR357W, strain rsc2, stronger effect = lower value 1 | S. cerevisiae deletion strains, locus YLR370C, strain arc18, stronger effect = lower value 1.01 | S. cerevisiae deletion strains, locus YLR371W, strain rom2, stronger effect = lower value 1.01 | S. cerevisiae deletion strains, locus YLR384C, strain iki3, stronger effect = lower value 1.01 | S. cerevisiae deletion strains, locus YLR418C, strain cdc73, stronger effect = lower value 1.03 | S. cerevisiae deletion strains, locus YML016C, strain PPZ1, stronger effect = lower value 1.01 | S. cerevisiae deletion strains, locus YML032C, strain rad52, stronger effect = lower value 1.01 | S. cerevisiae deletion strains, locus YML120C, strain ndi1, stronger effect = lower value 1 | S. cerevisiae deletion strains, locus YML124C, strain tub3, stronger effect = lower value 1.04 | S. cerevisiae deletion strains, locus YMR058W, strain fet3, stronger effect = lower value 0.994 | S. cerevisiae deletion strains, locus YMR078C, strain ctf18, stronger effect = lower value 1.01 | S. cerevisiae deletion strains, locus YMR125W, strain sto1, stronger effect = lower value 1 | S. cerevisiae deletion strains, locus YMR129W, stronger effect = lower value 1 | S. cerevisiae deletion strains, locus YMR205C, strain PFK2, stronger effect = lower value 1.02 | S. cerevisiae deletion strains, locus YMR223W, strain ubp8, stronger effect = lower value 1.05 | S. cerevisiae deletion strains, locus YMR231W, strain pep5, stronger effect = lower value 1 | S. cerevisiae deletion strains, locus YMR263W, strain SAP30, stronger effect = lower value 1.01 | S. cerevisiae deletion strains, locus YMR307W, strain GAS1, stronger effect = lower value 1.04 | S. cerevisiae deletion strains, locus YNL067W, strain RPL9B, stronger effect = lower value 1.01 | S. cerevisiae deletion strains, locus YNL071W, strain lat1, stronger effect = lower value 1 | S. cerevisiae deletion strains, locus YNL153C, strain GIM3, stronger effect = lower value 0.986 | S. cerevisiae deletion strains, locus YNL175C, strain NOP13, stronger effect = lower value 0.972 | S. cerevisiae deletion strains, locus YNL183C, strain NPR1, stronger effect = lower value 0.981 | S. cerevisiae deletion strains, locus YNL197C, strain WHI3, stronger effect = lower value 0.961 | S. cerevisiae deletion strains, locus YNL209W, strain ssb2, stronger effect = lower value 1 | S. cerevisiae deletion strains, locus YNL224C, strain SQS1, stronger effect = lower value 0.982 | S. cerevisiae deletion strains, locus YNL233W, strain BNI4, stronger effect = lower value 1 | S. cerevisiae deletion strains, locus YNL248C, strain rpa49, stronger effect = lower value 0.996 | S. cerevisiae deletion strains, locus YNL250W, strain rad50, stronger effect = lower value 1.02 | S. cerevisiae deletion strains, locus YNL271C, strain bni1, stronger effect = lower value 1.02 | S. cerevisiae deletion strains, locus YNL298W, strain CLA4, stronger effect = lower value 1.02 | S. cerevisiae deletion strains, locus YNL307C, strain MCK1, stronger effect = lower value 1.02 | S. cerevisiae deletion strains, locus YNL322C, strain KRE1 (second series), stronger effect = lower value 1 | S. cerevisiae deletion strains, locus YNR049C, strain mso1, stronger effect = lower value 1 | S. cerevisiae deletion strains, locus YNR052C, strain pop2, stronger effect = lower value 1.02 | S. cerevisiae deletion strains, locus YOL006C, strain TOP1, stronger effect = lower value 0.966 | S. cerevisiae deletion strains, locus YOL012C, strain htz1 0.894 | S. cerevisiae deletion strains, locus YOL147C, strain pex11, stronger effect = lower value 1.02 | S. cerevisiae deletion strains, locus YOR001W, strain rrp6, stronger effect = lower value 0.985 | S. cerevisiae deletion strains, locus YOR061W, strain CKA2, stronger effect = lower value 1.02 | S. cerevisiae deletion strains, locus YOR069W, strain VPS5, stronger effect = lower value 1.02 | S. cerevisiae deletion strains, locus YOR070C, strain gyp1, stronger effect = lower value 1 | S. cerevisiae deletion strains, locus YOR080W, strain dia2, stronger effect = lower value 1.03 | S. cerevisiae deletion strains, locus YOR083W, strain WHI5 (second series), stronger effect = lower value 0.968 | S. cerevisiae deletion strains, locus YOR083W, strain WHI5, stronger effect = lower value 0.999 | S. cerevisiae deletion strains, locus YOR106W, strain vam3, stronger effect = lower value 1 | S. cerevisiae deletion strains, locus YOR136W, strain idh2, stronger effect = lower value 1.02 | S. cerevisiae deletion strains, locus YOR144C, strain elg1, stronger effect = lower value 1.01 | S. cerevisiae deletion strains, locus YOR184W, strain ser1, stronger effect = lower value 1.01 | S. cerevisiae deletion strains, locus YOR231W, strain MKK1, stronger effect = lower value 1.03 | S. cerevisiae deletion strains, locus YOR265W, strain rbl2, stronger effect = lower value 1.01 | S. cerevisiae deletion strains, locus YOR270C, strain vph1, stronger effect = lower value 0.993 | S. cerevisiae deletion strains, locus YOR290C, strain snf2, stronger effect = lower value 1 | S. cerevisiae deletion strains, locus YOR316C, strain cot1, stronger effect = lower value 1.02 | S. cerevisiae deletion strains, locus YPL051W, strain arl3, stronger effect = lower value 1 | S. cerevisiae deletion strains, locus YPL055C, strain LGE1, stronger effect = lower value 1 and 1.04 | S. cerevisiae deletion strains, locus YPL078C, strain atp4, stronger effect = lower value 0.999 | S. cerevisiae deletion strains, locus YPL106C, strain sse1, stronger effect = lower value 1.01 | S. cerevisiae deletion strains, locus YPL240C, strain hsp82, stronger effect = lower value 1 | S. cerevisiae deletion strains, locus YPL241C, strain CIN2, stronger effect = lower value 0.991 | S. cerevisiae deletion strains, locus YPL256C, strain CLN2, stronger effect = lower value 1 | S. cerevisiae deletion strains, locus YPR119W, strain clb2, stronger effect = lower value 1.01 | S. cerevisiae deletion strains, locus YPR141C, strain kar3, stronger effect = lower value 1.02 | S. cerevisiae deletion strains, locus YPR163C, strain tif3, stronger effect = lower value 1.02 | S. cerevisiae deletion strains, locus YPR167C, strain met16, stronger effect = lower value 1.01 | S. cerevisiae deletion strains, strain wtn01, stronger effect = lower value 1.01 | S. cerevisiae strains, strain wild type, stronger effect = lower value 1.02
